Bioassay records from PubChem BioAssay.
Sampled rows, rich in hits. Any-hit rate of the full collection: about 21%.
NS1 function inh: qHTS Assay for Inhibitors of Influenza NS1 Protein Function | Potency, µM (titrated, usually from 46.1 µM), without a hit: at the top dose activity, positive = more growth | hit rate 0.4% among 270,000 | AID 2326, 2010; also: potency is read from the fitted curve at half-maximal effect; actives are rising curves; nearly all actives have a fitted effect of over 50% in size
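In this qHTS, NS1 from influenza A is expressed in budding yeast, where it slows growth. Cells are switched from glucose to 2% galactose medium (pH 6.0, -URA), treated with compound, and growth recovery is read at OD600.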
Pf growth 48h: Primary qHTS for delayed death inhibitors of the malarial parasite plastid, 48 hour incubation; hit rate 5.9% among 310,000; P. falciparum luciferase growth in erythrocytes, 48 h; Potency, µM (highest dose often 28.7 µM), for the others: at the highest dose activity change, negative = inhibition, most hits filed as inhibitors; active = well fitted inhibition curve with a large enough effect; inconclusive = small, poorly fitted or top-dose-only effect, or another doubt; inactive = no such curve, though single readings can be large or run the other way; also: potency is read from the fitted curve at half-maximal effect; % is scaled to controls: 0 for no effect and ±100 for the full control effect
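Luminescence readout; reporter = integrated firefly luciferase in P. falciparum. RBC culture at 2% hematocrit, 0.1% parasitemia final, 37 C/5% CO2; decreased signal taken as growth inhibition.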
Shiga toxin inh: A qHTS for Small Molecule Inhibitors of Shiga Toxin. Vero cells, Shiga toxin protein synthesis inhibition reporter. inhibition, % at 38.7 µM. hit rate 9.2% among 290,000. AID 2315, 2010; in the data active = inhibition mostly above about 28%, no sharp cut-off; inactive = mostly below about 43%; also: 0% is about no effect
Pf growth 96h: Primary qHTS for delayed death inhibitors of the malarial parasite plastid, 96 hour incubation; AID 504834, 2011; hit rate 6.9% among 320,000; P. falciparum luciferase reporter growth, 96 h; Potency, µM (titrated, usually from 28.7 µM), without a hit: at the highest dose activity change, negative = inhibition, usual class: inhibitors; active = well fitted inhibition curve with a large enough effect; inconclusive = small, poorly fitted or top-dose-only effect, or another doubt; inactive = no such curve, though single readings can be large or run the other way; also: potency is read from the fitted curve at half-maximal effect; % is scaled to controls: 0 for no effect and ±100 for the full control effect
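Readout is luminescence from an integrated firefly luciferase in P. falciparum. Red cells, 2% hematocrit and 0.05% parasitemia final, were cultured with compound through two parasite generations (96 hours) at 37 C, 5% CO2.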
Cycloheximide cs: Cycloheximide Counterscreen for Small Molecule Inhibitors of Shiga Toxin; cell reporter, cycloheximide protein synthesis inhibition counterscreen; max response, %; hit rate 12% among 300,000; AID 2314, 2010; in the data active = max response mostly above about 13%, no sharp cut-off; inactive = mostly below about 14%; also: read at 38.3 µM for the half of the compounds with a filed dose; 0% is about no effect
NS1 inh valid: Assay for Inhibitors of Influenza NS1 Protein Function: Hit Validation; shares compounds with NS1 function inh; influenza NS1 function cell assay, 15-point titration; activity change, negative = inhibition, % at 32.9 µM; 1,400 tested, under 10 active; also: 0% is about no effect
* hit, by the source's call; [ ] = another dose, or the depositor's remark. Unless noted, calls follow the shape of the full dose curve.

`COc1cccc(NS(=O)(=O)c2ccc3c(c2)C2C=CCC2C(c2ccc(C(=O)O)cc2)N3)c1` (configuration not stated) gave NS1 function inh 10µM*, Pf growth 48h -13%, Shiga toxin inh 10, Pf growth 96h 12%, Cycloheximide cs 3 and NS1 inh valid 9.
Screening CC(C(=O)O)N1C(=O)CSc2ncccc21 (configuration not stated) returned NS1 function inh 10%, Pf growth 48h 0%, Shiga toxin inh -6, Pf growth 96h inconclusive and Cycloheximide cs -3.
For COC(=O)CC(NC(=O)c1ccco1)c1ccc(C(C)C)cc1 (configuration not stated) the results were NS1 function inh -2%, Pf growth 48h -17%, Shiga toxin inh -15 and Cycloheximide cs -2.
`COc1ccc(S(=O)(=O)n2nc(OC(=O)c3c(-c4ccccc4Cl)noc3C)cc2N)cc1` gave NS1 function inh 10µM*, Pf growth 48h 9%, Shiga toxin inh -6, Pf growth 96h 55%, Cycloheximide cs 7 and NS1 inh valid -1.
For CCn1c(=O)n(CC)c2cc(N3CCCC3)c(NC(=O)c3c(F)cccc3F)cc21 the results were NS1 function inh 1%, Pf growth 48h inconclusive, Shiga toxin inh -5, Pf growth 96h inconclusive and Cycloheximide cs -2.
Screening O=C1CN(S(=O)(=O)c2ccccc2)c2ccccc2N1 returned NS1 function inh -2%, Pf growth 48h -19%, Shiga toxin inh 29, Pf growth 96h inconclusive and Cycloheximide cs 9.
O=C(O)CC/C(=N\Nc1ccc(Cl)cc1)c1cccs1 was read as NS1 function inh -6%, Pf growth 48h -9%, Shiga toxin inh 4, Pf growth 96h -14% and Cycloheximide cs 11.
Screening C#CCn1c(=NC(=O)c2ccc(S(=O)(=O)N3CCCc4ccccc43)cc2)sc2cc(S(N)(=O)=O)ccc21 returned NS1 function inh 11µM*, Pf growth 48h 9.3µM*, Shiga toxin inh -2, Pf growth 96h 2.9µM*, Cycloheximide cs 0 and NS1 inh valid 18.
`CCC(C)(C)NC(=O)COc1ccc(OCc2ccccc2)cc1` gave Pf growth 48h 7%, Shiga toxin inh 27, Pf growth 96h -2% and Cycloheximide cs 16.
CC(C)(C)NC(=O)c1cccc(NC(=O)CSc2ccccc2)c1 was read as NS1 function inh -11%, Pf growth 48h 0%, Shiga toxin inh -19, Pf growth 96h inconclusive and Cycloheximide cs 7.
FC(F)Oc1ccc(/C=N/c2c(-c3ccc(OC(F)F)cc3)nc3n2CCS3)cc1 was read as NS1 function inh 13µM*, Pf growth 48h inconclusive, Shiga toxin inh 9, Pf growth 96h -14%, Cycloheximide cs 13 and NS1 inh valid -15.
`CCOC(=O)c1ccc(-n2c(O)c(/C=N/NC(=O)C3COc4ccccc4O3)c3ccccc3c2=O)cc1` (configuration not stated) gave NS1 function inh 8.9µM*, Pf growth 48h 10%, Shiga toxin inh -2, Pf growth 96h -19%, Cycloheximide cs -1 and NS1 inh valid -3.
`Cc1ccc(C)n1NC(=O)c1ccc(O)cc1` gave NS1 function inh 11µM*, Shiga toxin inh 18, Pf growth 96h 11%, Cycloheximide cs 1 and NS1 inh valid 18.
For CCc1cc2c(-c3ccccc3)cc(=O)oc2cc1OC(C)C(=O)O (configuration not stated) the results were NS1 function inh 10µM*, Pf growth 48h 25%, Shiga toxin inh -4, Pf growth 96h inconclusive, Cycloheximide cs -3 and NS1 inh valid 21.
`Cc1cc(C(=O)COc2cccnc2[N+](=O)[O-])c(C)n1-c1ccccc1F` gave NS1 function inh inconclusive, Pf growth 48h 5%, Shiga toxin inh 87*, Pf growth 96h 30%, Cycloheximide cs 40* and NS1 inh valid -9.
`O=C(Nc1cccc(Br)c1)c1cc(=O)c2ccccc2o1` gave NS1 function inh -11%, Pf growth 48h 46%, Shiga toxin inh -8, Pf growth 96h 61% and Cycloheximide cs 10.
`Cc1ccc(NC(=O)CSc2nnc(Cc3ccccc3)c(=O)[nH]2)c(C)c1` gave Pf growth 48h inconclusive and Pf growth 96h 2%.
Screening CCOCCCNC(=O)c1cn(CC)c2ccc(S(=O)(=O)N3CCC(C)CC3)cc2c1=O returned NS1 function inh 6%, Pf growth 48h -25%, Shiga toxin inh 25, Pf growth 96h inconclusive and Cycloheximide cs 13.
`O=C(c1cc2ccccc2o1)N1CCCC1` gave NS1 function inh -6%, Pf growth 48h 14%, Shiga toxin inh 6, Pf growth 96h 147% and Cycloheximide cs 13.
Cc1onc(-c2ccccc2Cl)c1C(=O)Nc1nnc(-c2cccc([N+](=O)[O-])c2)s1 was read as NS1 function inh 10µM*, Pf growth 48h inconclusive, Shiga toxin inh 9, Pf growth 96h inconclusive, Cycloheximide cs 1 and NS1 inh valid -1.
Screening Nc1nc(-c2ccccc2)cn1N returned NS1 function inh -4%, Pf growth 48h 5%, Shiga toxin inh 28, Pf growth 96h inconclusive and Cycloheximide cs 23.
Screening CCc1nnc(NC(=O)C2CCCN(C(=O)c3ccc(Cl)cc3)C2)s1 (configuration not stated) returned Pf growth 48h 46% and Pf growth 96h 68%.
Screening O=C1OCCN1C(=O)[C@H]1[C@H](c2ccc([N+](=O)[O-])cc2)C(c2cccc(Cl)c2)=NN1c1ccccc1 returned NS1 function inh 22µM*, Pf growth 48h -8%, Shiga toxin inh 1, Pf growth 96h inconclusive, Cycloheximide cs 0 and NS1 inh valid 28.
For Cc1cc(C)n2nc(C(=O)Nc3ccc4c(c3)OCCO4)nc2n1 the results were Pf growth 48h 53% and Pf growth 96h 38%.
`Cc1ccc(CNS(=O)(=O)c2ccc3c(c2)NC(=O)C(C)S3)cc1` (configuration not stated) gave NS1 function inh -5%, Pf growth 48h 5%, Shiga toxin inh 7, Pf growth 96h 14% and Cycloheximide cs -1.
Screening COc1ccc(OCc2cc(C(=O)NCCN3CCCC(O)C3)no2)c(Cl)c1 (configuration not stated) returned NS1 function inh 11%, Pf growth 48h 10%, Shiga toxin inh 4, Pf growth 96h inconclusive and Cycloheximide cs 2.
For O=C(NCc1cccnc1)C1CCCN(S(=O)(=O)c2ccccc2)C1 (configuration not stated) the results were NS1 function inh 1.6µM*, Pf growth 48h 15%, Shiga toxin inh -4, Cycloheximide cs -2 and NS1 inh valid 2.
